Results as given in the supplement of paper PMC10646978.
± gives the standard deviation.

Columns and labels:
Details in all cases: modulator concentration 10 µM
[1] = tested on: RAW-Dual (murine macrophage reporter line); assay: NF-kB reporter (SEAP) activity fold change vs agonist alone; higher = enhanced NF-kB activity
Summary of the method: (§1)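 RAW-Dual murine macrophage reporter cells were plated at 50 000 per well in 384-well plates, pin-transferred compound to 10 μM final, and pre-incubated for 1 hour at 37 °C before a PRR agonist was added and the cells incubated overnight. NF-κB activity was read from supernatant SEAP with QUANTI-Blue at 620 nm absorbance, and IRF activity from Lucia luciferase with QUANTI-Luc by luminescence. Each signal was expressed as fold change by dividing by the mean agonist-only control on the same plate. Two replicate plates were averaged, with errors obtained by propagation.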

[2] = tested on: RAW-Dual (murine macrophage reporter line); assay: IRF reporter (Lucia luciferase) activity fold change vs agonist alone; higher = enhanced IRF activity
Summary of the method: as §1

[3] = tested on: RAW-Dual (murine macrophage reporter line); assay: viability score (confluency relative to resting cells, overnight) (fraction); higher = more viable, active = viable (0.7 or more)
Summary of the method: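 Overnight exposure to 10 μM final compound was carried out on RAW-Dual macrophages in 384-well plates. IncuCyte software generated two confluency masks over all wells imaged with IncuCyte. The viability score gives confluency in relation to resting cells. A compound met the cutoff if each mask exceeded 70% of resting cells.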

[4] = agonist: CpG ODN 1826 0.5 ug/mL

SMILES | NF-kB reporter [1, 4] | NF-kB reporter ([1]; agonist: LPS 0.1 ug/mL) | NF-kB reporter ([1]; agonist: MPLA […]) | IRF reporter ([2]; agonist: 3'3'-cGAMP 10 ug/mL) | IRF reporter ([2]; agonist: LPS 0.1 ug/mL) | IRF reporter ([2]; agonist: MPLA […]) | viability score [3]
CC(C(=O)O)c1ccc2c(c1)CC(=O)c1ccccc1S2 (centres undefined) | 1.19 ± 0.18 | 1.19 ± 0.43 | 0.977 ± 0.06 | 1.03 ± 0.032 | 1.26 ± 0.42 | 1.22 ± 0.13 | 0.988 (active)
O=c1ccc2ccc(OCCCCN3CCN(c4cccc5sccc45)CC3)cc2[nH]1 | 0.31 ± 0.016 | 0.917 ± 0.073 | 1.16 ± 0.14 | 1.05 ± 0.096 | 1.35 ± 0.25 | 1.15 ± 0.34 | 0.27 (inactive)
Cc1ccc(Nc2cc(N3CCCCC3)c(N)c3c2C(=O)c2ccccc2C3=O)cc1 | 1.26 ± 0.23 | 1.09 ± 0.067 | 0.964 ± 0.12 | 1 ± 0.057 | 1.56 ± 0.21 | 1.12 ± 0.12 | 0.996 (active)
Cn1cnc([N+](=O)[O-])c1Sc1ncnc2nc[nH]c12 | 1.1 ± 0.2 | 0.844 ± 0.23 | 0.983 ± 0.077 | 0.934 ± 0.031 | 1.2 ± 0.33 | 0.986 ± 0.23 | 0.983 (active)
NC(Cc1ccccc1)C(=O)O (centres undefined) | 1.29 ± 0.31 | 0.956 ± 0.07 | 0.943 ± 0.071 | 0.911 ± 0.032 | 1.12 ± 0.22 | 1.1 ± 0.1 | 1 (active)
CC(O)(P(=O)(O)O)P(=O)(O)O | 0.76 ± 0.033 | 0.997 ± 0.1 | 1.08 ± 0.079 | 0.956 ± 0.069 | 1.14 ± 0.27 | 1.26 ± 0.4 | 0.98 (active)
CCOc1ccc(NC(=O)CC2Nc3cccc4cccc(c34)NC2=O)cc1 (centres undefined) | 0.91 ± 0.066 | 1.01 ± 0.067 | 0.926 ± 0.077 | 0.884 ± 0.049 | 1.31 ± 0.083 | 1.25 ± 0.34 | 0.926 (active)
Cc1cc(CCC(=O)N(C)C2CN(c3ccc4nnc(C)n4n3)C2)ccc1F | 1.11 ± 0.058 | 1.1 ± 0.091 | 0.918 ± 0.046 | 1.19 ± 0.073 | 1.12 ± 0.095 | 1.11 ± 0.16 | 0.979 (active)
O=C(O)c1ccccc1 | 1.07 ± 0.21 | 1.24 ± 0.38 | 0.974 ± 0.089 | 0.933 ± 0.029 | 1.46 ± 0.34 | 1.33 ± 0.1 | 0.998 (active)
Cc1c(C(=O)Nc2cccc3ccccc23)cccc1[N+](=O)[O-] | 0.854 ± 0.25 | 1.2 ± 0.12 | 1.04 ± 0.18 | 0.807 ± 0.034 | 1.22 ± 0.22 | 1.41 ± 0.42 | 0.633 (inactive)
CN(C/C=C/C#CC(C)(C)C)Cc1cccc2ccccc12.Cl | 1.15 ± 0.054 | 0.905 ± 0.072 | 0.913 ± 0.049 | 1.07 ± 0.068 | 0.817 ± 0.14 | 0.885 ± 0.19 | 0.702 (active)
CNC(=O)Cc1cn(Cc2ccccc2)c2ccccc12 | 0.809 ± 0.19 | 1.11 ± 0.12 | 1.11 ± 0.082 | 0.947 ± 0.038 | 0.977 ± 0.11 | 1.05 ± 0.12 | 0.999 (active)
CC(C)C(C(=O)Nc1ccc(F)cc1)N1C(=O)c2ccccc2C1=O (centres undefined) | 0.911 ± 0.079 | 1.06 ± 0.086 | 0.935 ± 0.077 | 0.957 ± 0.033 | 1.09 ± 0.15 | 0.943 ± 0.058 | 1.02 (active)
O=C(NCCCc1cnc2ncnn2c1)c1cccc2ccccc12 | 0.88 ± 0.039 | 0.857 ± 0.071 | 1.06 ± 0.059 | 1.02 ± 0.057 | 1.23 ± 0.14 | 1.45 ± 0.39 | 0.98 (active)
COc1cccc(-c2csc(NC(=O)C3CC3)n2)c1 | 1.16 ± 0.19 | 1.44 ± 0.11 | 1.31 ± 0.17 | 1.19 ± 0.053 | 1.26 ± 0.26 | 1.35 ± 0.14 | 1 (active)
Nc1ccc(O)c(C(=O)O)c1 | 1.08 ± 0.089 | 0.898 ± 0.12 | 1.04 ± 0.022 | 0.956 ± 0.053 | 0.923 ± 0.084 | 1.03 ± 0.13 | 0.989 (active)
CN(C(=NS(=O)(=O)c1ccccc1)c1ccccc1)c1ccc(O)cc1 | 1.05 ± 0.19 | 1.39 ± 0.11 | 1.16 ± 0.096 | 0.968 ± 0.063 | 1.2 ± 0.26 | 1.24 ± 0.2 | 1.01 (active)
FC(F)(F)c1ccc(CNc2ccc(Cc3c[nH]c4ncc(Cl)cc34)cn2)cn1 | 0.154 ± 0.011 | 0.281 ± 0.028 | 0.378 ± 0.02 | 0.0391 ± 0.0019 | 0.335 ± 0.13 | 0.202 ± 0.083 | 0.978 (active)
O=C1CCCc2nn(-c3ccccc3)nc21 | 1.02 ± 0.086 | 1.05 ± 0.14 | 1.09 ± 0.12 | 1 ± 0.049 | 1.17 ± 0.14 | 1.21 ± 0.19 | 1.03 (active)
Cc1ccc(C(=O)C(C)CN2CCCCC2)cc1.Cl (centres undefined) | 0.981 ± 0.13 | 1.05 ± 0.14 | 0.908 ± 0.052 | 0.895 ± 0.032 | 1.27 ± 0.41 | 1.43 ± 0.15 | 0.956 (active)
CC(O)(CNC(=O)NCc1ccc(F)cc1)c1ccc(-c2ccccc2)cc1 (centres undefined) | 0.998 ± 0.053 | 1.14 ± 0.12 | 0.873 ± 0.077 | 1.08 ± 0.056 | 1.32 ± 0.1 | 1.62 ± 0.14 | 0.966 (active)
C[C@@H](Oc1cc(-c2cnn(C3CCNCC3)c2)cnc1N)c1c(Cl)ccc(F)c1Cl | 0.149 ± 0.026 | 0.423 ± 0.2 | 1.47 ± 0.12 | 0.0546 ± 0.0028 | 0.165 ± 0.074 | 0.128 ± 0.02 | 0.0221 (inactive)
CC(=O)OC1(C(C)=O)CCC2C3CC(C)C4=CC(=O)CCC4(C)C3CCC21C (centres undefined) | 1.65 ± 0.4 | 1.36 ± 0.11 | 1.29 ± 0.089 | 0.937 ± 0.045 | 1.1 ± 0.13 | 1.23 ± 0.14 | 0.984 (active)
COc1ccc(S(=O)(=O)NCCn2nc(C(F)(F)F)cc2C2CC2)cc1 | 0.935 ± 0.077 | 1.09 ± 0.083 | 1.04 ± 0.029 | 0.996 ± 0.037 | 0.953 ± 0.096 | 0.834 ± 0.15 | 0.979 (active)
CC(C)Oc1ccc(C(=O)NC2CCN(c3ncnc4c3CCCC4)CC2)cn1 | 1.15 ± 0.086 | 1.14 ± 0.086 | 0.985 ± 0.031 | 0.939 ± 0.055 | 1.06 ± 0.083 | 1.04 ± 0.11 | 0.997 (active)
CCNC1(C(N)=O)CCN(c2ncnc3c2nc(-c2ccccc2Cl)n3-c2ccc(Cl)cc2)CC1.Cl | 1.24 ± 0.11 | 0.479 ± 0.038 | 0.674 ± 0.036 | 0.19 ± 0.0086 | 0.464 ± 0.13 | 0.484 ± 0.12 | 0.688 (inactive)
COc1ccc(CN(CCN(C)C)c2ccccn2)cc1.O=C(O)/C=C\C(=O)O | 0.568 ± 0.15 | 1 ± 0.053 | 1.01 ± 0.094 | 0.834 ± 0.073 | 0.773 ± 0.13 | 0.78 ± 0.087 | 0.946 (active)
